Results from the supplement of paper PMC9334596.
Several values for one entry are separate records, joined by “and”; a condition that tells them apart may be missing. Identical values can stand only once. Whole data set: some 5,300 compounds, median “PER2::LUC luminescence relative to vehicle control” near 0.96, cut for the highest 2% near 1.3. The sample as a whole holds a higher share of the highest values than the screen did.

System: mPer2Luc MEF
Assay: PER2::LUC luminescence relative to vehicle control (fold of vehicle); higher = higher PER2::LUC reporter signal
Conditions: 10 µM
In short: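 Each value gives PER2::LUC luminescence as fold of vehicle control, measured with the ONE-Glo luciferase assay system in mouse embryonic fibroblasts carrying the mPer2Luc reporter. Cells grown in DMEM with 10% FBS at 37 °C and 5% CO2 were seeded at ~3000 per well in 384-well plates. Library compounds were added at 10 μM 48 h later, and readings were taken 24 h and 30 h after treatment.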

Row | Structure (SMILES) | PER2::LUC luminescence (time after treatment 24 h) | PER2::LUC luminescence (time after treatment 30 h)
1 | COc1cc(CC(=O)O)ccc1O | 0.99 | 0.874
2 | COc1ccc(C(=O)c2ccccc2C(=O)O)c(O)c1 | 1.19 | 0.841
3 | O=C(O)c1cc(=O)c2ccccc2o1 | 0.998 and 1.05 | 0.946 and 1.14
4 | O=C(Nc1ccccc1)c1ccccc1O | 1.27 | 1.08
5 | CC[C@H]1OC(=O)C[C@@H](O)[C@H](C)[C@@H](O[C@@H]2O[C@H](C)[C@@H](O)[C@H](N(C)C)[C@H]2O)[C@@H](CCN2CCCCC2)C[C@@H](C)C(=O)/C=C/C(C)=C/[C@@H]1CN1CCCCC1 | 0.885 | 0.882
6 | O=C(O)c1ccccc1Nc1ccccc1 | 1.02 | 0.974
7 | COc1ccc(-c2cc(=O)c3c(OC)c(OC)c(OC)c(OC)c3o2)cc1 | 0.944 | 1.03
8 | C[C@@H]1O[C@@H](O[C@H]2[C@H](Oc3cc(O)c4c(=O)c(O)c(-c5ccc(O)cc5)oc4c3)O[C@H](CO)[C@@H](O)[C@@H]2O)[C@H](O)[C@H](O)[C@H]1O | 1.24 | 0.968
9 | CC1NC(=O)NC1=O (centres undefined) | 0.946 | 0.877
10 | CON(Cc1ccc(F)cc1)C(=O)/C=C(\O)C(=O)O | 0.942 | 0.968
11 | CC(C)C[C@H](NC(=O)OCc1ccccc1)C(=O)N[C@@H](CC(C)C)C(=O)NCC(=O)CNC(=O)[C@H](CC(C)C)NC(=O)[C@H](CC(C)C)NC(=O)OCc1ccccc1 | 1.01 | 0.909
12 | C=CC1=C(C)C2=CC3=NC(=C(CC(=O)O)C4=NC(=C(C)C4=C(O)O)C=c4[nH]c(c(C)c4CC)=CC1=N2)C(CCC(=O)O)C3C (centres undefined) | 0.911 | 0.984
13 | COc1ccc(CNC(=O)Nc2ncc([N+](=O)[O-])s2)cc1 | 1.35 | 1.27
14 | CCCCOC(=O)c1ccc(O)cc1 | 1.63 and 1.43 | 1.61 and 1.57
15 | C[C@@H]1C[C@H]2[C@@H]3C[C@H](F)C4=CC(=O)C(Cl)=C[C@]4(C)[C@@]3(F)[C@@H](O)C[C@]2(C)[C@@]1(O)C(=O)CO | 0.765 | 0.857
16 | O=C1OC(C=Cc2ccccc2)=NC1=Cc1cccnc1 | 1.03 | 1.05
17 | COc1ccc2c(C)cc(=O)oc2c1 | 0.984 | 1.02
18 | CC[N+]1(C)C2CCC1CC(OC(=O)C1CCC(C(=O)OC3CC4CCC(C3)[N+]4(C)CC)(c3ccccc3)c3ccccc31)C2 (centres undefined) | 0.898 | 0.961
19 | COc1ccc(SC(=O)N[C@@H](CCC(=O)O)C(=O)O)cc1 | 0.852 | 0.909
20 | O=C(Nc1ccc(C(=O)O)c(O)c1)c1ccccc1 | 1.03 | 1.13
21 | CCN(CC)CCOc1ccc(Cc2ccccc2)cc1 | 0.811 | 0.893

Row | Structure (SMILES) | PER2::LUC luminescence (time after treatment 24 h) | PER2::LUC luminescence (time after treatment 30 h)
22 | O=C1C[C@@H](c2ccc(O)c(O)c2)Oc2cc(O)cc(O)c21 | 0.983 | 1.05
23 | CNc1ccccc1C(=O)N1CCc2c([nH]c3ccccc23)C1=O | 1.56 | 1.79
24 | C[C@@H](Nc1cc(NS(=O)(=O)N2CCC2)nc(SCc2cccc(F)c2F)n1)[C@@H](O)CO | 1.03 | 1
25 | O=c1cc(-c2ccc(O)cc2)oc2cc(O)cc(O)c12 | 0.595 | 0.545
26 | CCO/N=C1\c2ccccc2-c2nc(C#N)c(C#N)nc21 | 0.664 | 0.619
27 | COc1ccc(/C=C/c2ccccc2F)cc1 | 1.2 | 1.26
28 | COc1cc(NC(=O)c2ccccn2)ccc1Cl | 1.13 | 1.38
29 | CCOCCOc1ccccc1C(N)=O | 0.861 | 1.09
30 | CN1C(=O)N[C@H](Cc2c[nH]c3c(Cl)cccc23)C1=O | 0.87 | 0.819
31 | Ic1cccc(/C=N/Nc2nc(N3CCOCC3)nc(N(c3ccccc3)c3ccccc3)n2)c1 | 1.3 | 1.15
32 | c1ccc2[nH]ncc2c1 | 0.963 | 0.985
33 | COc1cc(OC)cc(C(=O)Nc2ccc(Cl)c(-c3nc4ccc(N(C)C)cc4[nH]3)c2)c1 | 0.977 | 1.35
34 | O=C1c2ccccc2C(=O)c2oc(-c3ccccc3)nc21 | 1.15 | 0.538
35 | N#Cc1nccc(Oc2cccc(-c3ccc(CN)cc3)c2)n1 | 0.994 | 1.14
36 | C=CC(C)(C)c1cc(/C=C\C(=O)c2ccc(O)cc2)c(OC)cc1O | 0.553 | 0.862
37 | COc1cc(N2CCOCC2)ccc1Nc1ncc(F)c(Nc2ccccc2NS(C)(=O)=O)n1 | 0.771 | 0.673
38 | CCOc1ccc(Oc2ccc(OCc3cc(F)ccc3F)cc2)c(N)c1 | 1.03 | 0.887
39 | COC(=O)C1=CO[C@@H](O[C@@H]2O[C@H](CO)[C@@H](O)[C@H](O)[C@H]2O)[C@H]2[C@@H]1C(=O)C[C@@H]2C | 0.968 | 0.979
40 | N=C(N)NC(=O)c1nc(Cl)c(N)nc1N | 1.32 | 1.12
41 | CC(Oc1ccc(Oc2cnc3ccc(Cl)cc3n2)cc1)C(=O)O (centres undefined) | 1.14 | 1.05
42 | CC(C)NC[C@@H](O)COc1ccc(CC(N)=O)cc1 | 1.01 | 0.958

Row | Structure (SMILES) | PER2::LUC luminescence (time after treatment 24 h) | PER2::LUC luminescence (time after treatment 30 h)
43 | O=C(Nc1cccc(NC(=O)c2cccc(O)c2O)c1)c1cccc(O)c1O | 0.916 | 1.34
44 | O=c1cc(-c2ccccc2)oc2cccc(O)c12 | 1.25 | 1.42
45 | O=c1ccc2cc(O)c(O)cc2o1 | 0.867 | 0.732
46 | FC(F)(F)c1ccc(Nc2nc(-c3c(C(F)(F)F)nc4ccccn34)cs2)cc1 | 0.269 | 0.305
47 | COc1cc(/C=C/C(=O)O)cc(OC)c1OC | 0.994 | 0.955
48 | CCCN(CCC)S(=O)(=O)c1ccc(C(=O)O)cc1 | 0.832 | 0.861
49 | N=C(N)SCc1ccc(CSC(=N)N)s1 | 1.01 and 0.976 | 1.01 and 0.977
50 | O=C1NC(=O)/C(=C/c2ccc3c(c2)OC(F)(F)O3)S1 | 1.31 and 1.12 | 1.42 and 1.06
51 | CC(C)(C)[Si](C)(C)Oc1ccc2oc(=O)c3c(c2c1)CCCN3 | 1.14 | 1.15
52 | CC1=C([C@@H]2C=C3[C@@H](CC[C@]4(C)[C@@H]([C@H](C)CCCC(C)C)CC[C@@H]34)n3c(=O)n(-c4ccccc4)c(=O)n32)C[C@@H](O)C[C@@H]1O | 0.94 | 0.899
53 | O=c1cc(-c2ccccc2O)oc2cc(O)ccc12 | 1.27 | 1.38
54 | c1ccc(Cc2nc3ccccc3[nH]2)cc1 | 1.17 | 0.971
55 | O=C(NCc1nc2ccccc2c(=O)n1-c1ccc(F)cc1)Nc1ccc(Cl)c(C(F)(F)F)c1 | 1 | 0.929
56 | C/C=C/C(=O)N1C(=O)OC[C@@H]1Cc1ccccc1 | 0.864 | 0.846
57 | O=C([O-])CN1CCN(CC(=O)[O-])CCN([C@H](CO)[C@H](O)CO)CCN(CC(=O)[O-])CC1.[Gd+3] (racemic) | 1.03 | 1.04
58 | O=c1cc(-c2ccc(O)cc2)oc2cc(O[C@@H]3O[C@H](CO)[C@@H](O)[C@H](O)[C@H]3O)cc(O)c12 | 1.22 | 1.43
59 | CC1(C)CCC[C@](C)([C@H]2CC[C@]3(C)[C@@H]2[C@H](O)C[C@@H]2[C@@]4(C)CC[C@H](O)C(C)(C)[C@@H]4CC[C@]23C)O1 | 1.02 | 1.02
60 | CC(=O)CCCCn1cnc2c1c(=O)n(C)c(=O)n2C | 0.931 | 0.944
61 | OC[C@H]1O[C@@H](n2cnc3c(N[C@H]4CCC[C@@H]4O)ncnc32)[C@@H](O)C1O (some centres undefined) | 1.25 | 0.88
62 | CCCCOc1ccc(C(=O)CCN2CCCCC2)cc1 | 0.957 | 1.41
